Hits are enriched below; roughly 2.4% of the tested compounds scored in any of these assays.
Cruzain noTriton – qHTS Assay for Promiscuous and Specific Inhibitors of Cruzain (without detergent). 200,000 compounds, 2.3% hits. purified cruzain, Z-FR-AMC fluorescence, no detergent. Potency, µM, for the others: max response, negative = inhibition, hits mostly inhibitors. Cruzipain (Trypanosoma cruzi), P25779;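 also: plate controls were enzyme without inhibitor for no effect and buffer without enzyme for full effect; nearly all actives have a fitted effect of over 40% in size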
Target sequence (P25779 123-467 limits assumed): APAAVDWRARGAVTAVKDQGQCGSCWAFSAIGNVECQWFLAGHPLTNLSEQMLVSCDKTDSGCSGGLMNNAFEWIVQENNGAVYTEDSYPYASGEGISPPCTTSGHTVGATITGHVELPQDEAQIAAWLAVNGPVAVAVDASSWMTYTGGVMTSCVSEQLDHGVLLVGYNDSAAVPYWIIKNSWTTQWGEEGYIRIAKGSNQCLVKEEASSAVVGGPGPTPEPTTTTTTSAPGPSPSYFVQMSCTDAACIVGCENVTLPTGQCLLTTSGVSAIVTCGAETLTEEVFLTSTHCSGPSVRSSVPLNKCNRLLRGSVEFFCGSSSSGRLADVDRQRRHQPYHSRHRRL
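Purified cruzain at 1.5 nM, pre-incubated 15 min with compound at room temperature in 100 mM sodium acetate pH 5.5, 5 mM DTT, 0.00005% Triton X-100. Reaction started with 2 uM Z-FR-AMC; AMC fluorescence increase over 60 s gives rate.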
Cruzain inh Det – qHTS Assay for Promiscuous and Specific Inhibitors of Cruzain (with detergent); purified cruzain, Z-FR-AMC fluorescence, 0.01% Triton; Cruzipain (Trypanosoma cruzi), P25779; 200,000 compounds, 0.43% hits; Potency, µM, inactives show max response, negative = inhibition, actives largely listed as inhibitors;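 also: plate controls were neutral wells for no effect and buffer without enzyme for full effect; nearly all actives have a fitted effect of over 40% in size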
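Detergent-containing arm of a paired screen for aggregation-based inhibition: 0.01% Triton X-100 present. Cruzain at 1.5 nM cleaved 2 uM Z-FR-AMC at pH 5.5 with 5 mM DTT; AMC fluorescence gain over 60 s measured activity.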
* hit, by the source's call. Calls follow the shape of the dose curve; as a rule, active = well fitted curve in the direction sought with a large enough effect; inconclusive = small, poorly fitted or top-dose-only effect, or another doubt; inactive = no such curve, though single readings can be large; an effect the other way counts as inactive or inconclusive. Potency is read from the fitted curve at half-maximal effect.

Results for CCCCOc1ccccc1C1CC(=O)Nc2ccc3ccccc3c21 (configuration not stated) ?
Cruzain noTriton: -27%; Cruzain inh Det: -11%

Results for Cc1ccc(NC(=O)C2CCCN(S(=O)(=O)c3ccc4c(c3)oc(=O)n4C)C2)nc1 (configuration not stated) ?
Cruzain noTriton: -5%; Cruzain inh Det: -1%

Results for Clc1ccccc1-c1nc(Nc2ccccc2)nc2ccc(Br)cc12 ?
Cruzain noTriton: 25µM*; Cruzain inh Det: -1%

Results for CCc1ccc2[nH]c(=O)c(C(c3nnnn3Cc3ccco3)N3CCC(C)CC3)cc2c1 (configuration not stated) ?
Cruzain noTriton: 1%; Cruzain inh Det: -6%

What do the screens show for `Cc1ccc(CNC(=O)c2ccc3c(c2)NC(=O)C(CS(=O)(=O)Cc2cccc(C)c2)N3)cc1` (configuration not stated)?
Cruzain noTriton: -21%; Cruzain inh Det: -2%

How did CCOc1ccc(C(=O)N2CCCC2)cc1OC do in these assays?
Cruzain noTriton: -2%; Cruzain inh Det: -3%

What do the screens show for `CCOC(=O)C(Cc1ccccc1)C(=O)Nc1ccc(NC(=O)C(Cc2ccccc2)C(=O)OCC)cc1` (configuration not stated)?
Cruzain noTriton: 7.9µM*; Cruzain inh Det: -2%

What do the screens show for `Cc1ccc(N2C(=O)C3C(C2=O)C(C(=O)c2ccc(Cl)cc2)N2CCCC32)cc1` (configuration not stated)?
Cruzain noTriton: -4%; Cruzain inh Det: -12%

How did COc1ccc(OC)c(N(CC(=O)Nc2ccc3c(c2)OCCO3)S(C)(=O)=O)c1 do in these assays?
Cruzain noTriton: 3%; Cruzain inh Det: 2%

Results for Cc1cc(C)nc(Nc2ccc(N3CCCC3)cc2)n1 ?
Cruzain noTriton: 32µM*; Cruzain inh Det: -4%

What do the screens show for `COc1ccc(N2C(=O)C(Cl)=C(N3CCN(Cc4ccccc4)CC3)C2=O)cc1`?
Cruzain noTriton: -29%; Cruzain inh Det: 18µM*

Results for COc1ccc(C(=O)Nc2ccccc2)cc1[N+](=O)[O-] ?
Cruzain noTriton: -3%; Cruzain inh Det: -5%

Results for CC(C)N=C(NC#N)SCc1ccc(F)cc1 ?
Cruzain noTriton: 9%; Cruzain inh Det: 3%

What do the screens show for `O=C(N/N=C/c1cccs1)c1n[nH]c2c1CCC2`?
Cruzain noTriton: 1%; Cruzain inh Det: -4%

What do the screens show for `COc1ccc(C2NC(=O)N(C)C3=C2C(=O)N(c2cccc(C(=O)O)c2)C3)cc1` (configuration not stated)?
Cruzain noTriton: -8%; Cruzain inh Det: -4%

How did CCNc1ncc2nc(C)c(=O)n(C[C@H]3CCCO3)c2n1 do in these assays?
Cruzain noTriton: inconclusive; Cruzain inh Det: 20µM*

What do the screens show for `Cc1ccc(C)c(CSc2ncccc2C(=O)O)c1`?
Cruzain noTriton: 4%; Cruzain inh Det: -2%

Results for COc1ccc(-c2csc(NC(=O)c3cc(C)on3)c2C#N)cc1OC ?
Cruzain noTriton: 14%; Cruzain inh Det: 0%

Results for COc1ccc(N2CSC3=C(C#N)C(c4cc(OC)ccc4OC)CC(=O)N3C2)c(OC)c1 (configuration not stated) ?
Cruzain noTriton: 3%; Cruzain inh Det: -10%

What do the screens show for `CCC(=O)Nc1cc2nn(-c3ccc(OC)cc3)nc2cc1C`?
Cruzain noTriton: inconclusive; Cruzain inh Det: 8%

Results for CCOC(=O)c1c(NC(=O)C2C3C=CC(CC3)C2C(=O)O)sc(C)c1C (configuration not stated) ?
Cruzain noTriton: -5%; Cruzain inh Det: -6%

How did CN(C)S(=O)(=O)c1ccc(C(=O)Nc2nnc(SCc3cccc(F)c3)s2)cc1 do in these assays?
Cruzain noTriton: 4µM*; Cruzain inh Det: -1%

What do the screens show for `Cc1noc(Cn2c(=O)c3ccccc3n(CC(=O)Nc3ccccc3C(F)(F)F)c2=O)n1`?
Cruzain noTriton: 1%; Cruzain inh Det: -1%

What do the screens show for `CCOc1ccc2nc(NC(=S)NCc3ccccc3)sc2c1`?
Cruzain noTriton: 25µM*; Cruzain inh Det: -3%

How did O=C(CN1CCN(c2ccccn2)CC1)Nc1ccc(F)cc1 do in these assays?
Cruzain noTriton: 0%; Cruzain inh Det: -2%

How did COc1cc(/C=c2\sc3n(c2=O)CCCN=3)ccc1O do in these assays?
Cruzain noTriton: -2%; Cruzain inh Det: -4%

Results for Cc1cccc(OCC(=O)Nc2ccc(N3CCN(S(C)(=O)=O)CC3)cc2)c1C ?
Cruzain noTriton: 13µM*; Cruzain inh Det: 8%

Results for O=C(CCN1CCc2ccccc21)c1ccc2c(c1)OCCO2 ?
Cruzain noTriton: 7.9µM*; Cruzain inh Det: -2%

How did N[C@H]1C[C@H]1c1ccccc1 do in these assays?
Cruzain noTriton: -14%; Cruzain inh Det: 1%

Results for O=C(CSc1nc2ccccc2[nH]1)c1ccc(Cl)s1 ?
Cruzain noTriton: 10µM*; Cruzain inh Det: -4%

What do the screens show for `Cc1ccc2c(Cl)cc(Cl)c(OCC(=O)Nc3cccc(S(=O)(=O)N(C)C)c3)c2n1`?
Cruzain noTriton: 13µM*; Cruzain inh Det: -2%

How did c1ccc(Nc2ncnc3sc4c(c23)CCC4)cc1 do in these assays?
Cruzain noTriton: -7%; Cruzain inh Det: -5%

Results for Cc1cc(C)n2nc(SC(C)C(=O)NCc3ccco3)nc2n1 (configuration not stated) ?
Cruzain noTriton: -3%; Cruzain inh Det: 3%

How did CCS(=O)(=O)N1CCc2cc(C(=O)Nc3cc(C)cc(C)c3)ccc21 do in these assays?
Cruzain noTriton: 5%; Cruzain inh Det: -3%

Results for CCc1ccc(C2CC(=O)NC(NC(=O)c3ccc(C(C)(C)C)cc3)=N2)cc1 (configuration not stated) ?
Cruzain noTriton: -2%; Cruzain inh Det: -1%

Results for CCOc1ccc(C2=Nn3c(nnc3-c3ccccc3)SC2)cc1Cl ?
Cruzain noTriton: 20µM*; Cruzain inh Det: 1%

How did Cc1ccc(NC(=O)CN2C(=O)CCSc3ccc(S(=O)(=O)N4CCCC4)cc32)cc1C do in these assays?
Cruzain noTriton: 18%; Cruzain inh Det: -4%

Results for OC(CNCC1CCCO1)Cn1c2ccc(Cl)cc2c2cc(Cl)ccc21 (configuration not stated) ?
Cruzain noTriton: inconclusive; Cruzain inh Det: -4%

Results for CC(=O)c1ccc(OCC(=O)c2cc(C)n(-c3ccc4c(c3)OCO4)c2C)cc1 ?
Cruzain noTriton: -9%; Cruzain inh Det: -4%

Results for Cc1cc(C)nc(NC(=NCCc2c[nH]c3ccccc23)NC(=O)Nc2ccccc2)n1 ?
Cruzain noTriton: inconclusive; Cruzain inh Det: -3%

Results for O=C(/C=C\c1ccc(O)c(O)c1)O[C@@H](Cc1ccc(O)c(O)c1)C(=O)O ?
Cruzain noTriton: -4%; Cruzain inh Det: -5%

What do the screens show for `COC(=O)c1ccc(-c2nc3cc(Cl)c(N)cc3s2)cc1`?
Cruzain noTriton: 7.9µM*; Cruzain inh Det: 6%

Results for COc1ccccc1NC(=O)CSc1nc2ccccc2cc1Cc1ccccc1 ?
Cruzain noTriton: 20µM*; Cruzain inh Det: 1%

How did O=C(Nc1ccc(OC(F)F)c(Cl)c1)Nc1ccc2c(c1)OCO2 do in these assays?
Cruzain noTriton: inconclusive; Cruzain inh Det: 6%

How did CCOC(=O)C1CSC(CC(=O)Nc2ccc(Cl)cc2)C(=O)N1 (configuration not stated) do in these assays?
Cruzain noTriton: 1%; Cruzain inh Det: 8%

What do the screens show for `COc1ccc(-n2c(=S)[nH]c3cc(C(=O)Nc4ccc(OC)c(OC)c4)ccc3c2=O)cc1`?
Cruzain noTriton: -2%; Cruzain inh Det: 3%
